Source: PubChem BioAssay AID1159580 (chemical genetic matrix, 2015)
Where “and” joins values, the source holds several entries; their conditions need not be identical. Identical values can stand only once. The campaign covered roughly 5,500 compounds. About 2,000 (36%) were called active. Roughly 18% stayed inconclusive and do not appear here. Cut-off read from the data, not from the text of the source: active = normalized growth mostly below about 0.91 (no sharp cut-off); inconclusive = no clear call, values can overlap the other calls; inactive = mostly above about 0.92. The list shows a part of the results.

Experiment: chemical genetic growth profiling, strain panel (AID 1159580);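 note: tested at 20 µM; growth read once vehicle control cultures reached saturation at 30 °C; 1 = growth at the plate median or of vehicle wells; lower values mean less growth of the strain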
Settings: S. cerevisiae deletion strains, growth OD

Measured: normalized growth

C[C@@H]1O[C@@H](O[C@H]2[C@@H](Oc3cc(O)c4c(c3)O[C@H](c3ccc(O)cc3)CC4=O)O[C@H](CO)[C@@H](O)[C@@H]2O)[C@H](O)[C@H](O)[C@H]1O
inactive: locus YAL013W, strain DEP1, stronger effect = lower value 1 | locus YAL021C, strain ccr4, stronger effect = lower value 0.969 | locus YAL026C, strain drs2, stronger effect = lower value 0.977 | locus YAL030W, strain snc1, stronger effect = lower value 0.956 | locus YBL061C, strain skt5, stronger effect = lower value 0.96 | locus YBR009C, strain hhf1, stronger effect = lower value 0.971 | locus YBR021W, strain FUR4, stronger effect = lower value 1.02 | locus YBR023C, strain chs3, stronger effect = lower value 0.978 | locus YBR171W, strain sec66, stronger effect = lower value 0.977 | locus YBR229C, strain ROT2, stronger effect = lower value 0.956 | locus YBR231C, strain swc5, stronger effect = lower value 0.97 | locus YBR279W, strain paf1, stronger effect = lower value 0.975 | locus YCL011C, strain gbp2, stronger effect = lower value 0.957 | locus YCL016C, strain dcc1, stronger effect = lower value 0.972 | locus YCL029C, strain bik1, stronger effect = lower value 0.991 | locus YCL061C, strain MRC1, stronger effect = lower value 0.985 | locus YCL069W, strain vba3, stronger effect = lower value 0.97 | locus YCR088W, strain abp1, stronger effect = lower value 0.979 | locus YDL005C, strain med2, stronger effect = lower value 0.967 | locus YDL035C, strain GPR1, stronger effect = lower value 0.996 | locus YDL040C, strain nat1, stronger effect = lower value 0.981 | locus YDL074C, strain BRE1, stronger effect = lower value 0.975 | locus YDL101C, strain DUN1, stronger effect = lower value 0.977 | locus YDL134C, strain PPH21, stronger effect = lower value 0.956 | locus YDL185W, strain tfp1, stronger effect = lower value 0.992 | locus YDL192W, strain arf1, stronger effect = lower value 0.995 | locus YDR001C, strain nth1, stronger effect = lower value 0.954 | locus YDR069C, strain doa4, stronger effect = lower value 0.97 | locus YDR101C, strain arx1, stronger effect = lower value 0.997 | locus YDR137W, strain rgp1, stronger effect = lower value 0.983 | locus YDR150W, strain NUM1, stronger effect = lower value 0.977 | locus YDR159W, strain sac3, stronger effect = lower value 0.978 | locus YDR162C, strain NBP2, stronger effect = lower value 0.992 | locus YDR195W, strain ref2 0.956 | locus YDR297W, strain sur2, stronger effect = lower value 0.984 | locus YDR318W, strain mcm21, stronger effect = lower value 0.994 | locus YDR334W, strain swr1, stronger effect = lower value 0.942 | locus YDR335W, strain msn5, stronger effect = lower value 0.969 | locus YDR388W, stronger effect = lower value 1 | locus YDR392W, strain spt3, stronger effect = lower value 0.934 | locus YDR502C, strain sam2, stronger effect = lower value 1 | locus YEL003W, strain gim4, stronger effect = lower value 0.967 | locus YEL037C, strain rad23, stronger effect = lower value 0.966 | locus YEL061C, strain CIN8 (second series), stronger effect = lower value 0.964 | locus YEL061C, strain CIN8, stronger effect = lower value 1 | locus YER015W, strain faa2, stronger effect = lower value 0.959 | locus YER016W, strain bim1, stronger effect = lower value 0.971 | locus YER110C, stronger effect = lower value 0.986 | locus YER111C, strain swi4, stronger effect = lower value 0.983 | locus YER155C, strain BEM2 (second series), stronger effect = lower value 0.972 | locus YER155C, strain BEM2, stronger effect = lower value 1.01 | locus YER167W, strain BCK2, stronger effect = lower value 1 | locus YFR010W, strain ubp6, stronger effect = lower value 0.954 | locus YGL078C, strain dbp3, stronger effect = lower value 0.991 | locus YGL086W, strain mad1, stronger effect = lower value 0.998 | locus YGL167C, strain pmr1, stronger effect = lower value 0.977 | locus YGL173C, strain kem1, stronger effect = lower value 0.946 | locus YGL227W, strain vid30, stronger effect = lower value 0.975 | locus YGL240W, strain doc1, stronger effect = lower value 0.991 | locus YGL248W, strain PDE1, stronger effect = lower value 0.979 | locus YGL253W, strain hxk2, stronger effect = lower value 0.977 | locus YGR078C, strain PAC10, stronger effect = lower value 0.987 | locus YGR135W, strain pre9, stronger effect = lower value 1 | locus YGR229C, strain SMI1, stronger effect = lower value 0.987 | locus YGR252W, strain gcn5, stronger effect = lower value 0.991 | locus YHR013C, strain ard1, stronger effect = lower value 0.943 | locus YHR027C, strain rpn1, stronger effect = lower value 0.959 | locus YHR030C, strain SLT2, stronger effect = lower value 0.99 and 1 | locus YHR079C, strain IRE1 (second series), stronger effect = lower value 0.999 | locus YHR079C, strain IRE1, stronger effect = lower value 0.989 | locus YHR094C, strain hxt1, stronger effect = lower value 0.996 | locus YHR129C, strain ARP1, stronger effect = lower value 0.993 | locus YHR142W, strain chs7, stronger effect = lower value 0.921 | locus YHR200W, strain rpn10, stronger effect = lower value 1 | locus YIL066C, strain RNR3, stronger effect = lower value 0.976 | locus YIL073C, strain SPO22, stronger effect = lower value 0.946 | locus YIL125W, strain kgd1, stronger effect = lower value 0.999 | locus YIR030C, strain dcg1, stronger effect = lower value 0.986 | locus YJL092W, strain hpr5, stronger effect = lower value 0.967 | locus YJL095W, strain BCK1 (second series), stronger effect = lower value 0.968 | locus YJL095W, strain BCK1, stronger effect = lower value 0.998 and 1 | locus YJL115W, strain asf1, stronger effect = lower value 0.938 | locus YJL129C, strain trk1, stronger effect = lower value 0.939 | locus YJL134W, strain LCB3, stronger effect = lower value 0.985 | locus YJL154C, strain vps35, stronger effect = lower value 0.961 | locus YJL164C, strain tpk1, stronger effect = lower value 0.98 | locus YJL166W, strain qcr8, stronger effect = lower value 0.977 | locus YJL168C, strain set2, stronger effect = lower value 1 | locus YJL187C, strain SWE1 (second series), stronger effect = lower value 0.968 | locus YJL187C, strain SWE1, stronger effect = lower value 0.974 | locus YJR043C, strain POL32, stronger effect = lower value 0.995 | locus YJR066W, strain TOR1, stronger effect = lower value 0.926
